This is a sample that favours compounds with a hit; in the whole collection about 3.9% have one here.
Anthrax LF inh2 = Bacillus anthracis LF protease inhibitors, primary screen, biochemical, multiplex microsphere, MLPCN library | Lethal factor (Bacillus anthracis), P15917 | multiplex microsphere protease cleavage assay | inhibition, % at 10 µM | 360,000 tested, 0.12% active; note: plate controls were buffer without enzyme for full effect and enzyme alone for no effect
Target sequence (P15917 whole entry, looked up): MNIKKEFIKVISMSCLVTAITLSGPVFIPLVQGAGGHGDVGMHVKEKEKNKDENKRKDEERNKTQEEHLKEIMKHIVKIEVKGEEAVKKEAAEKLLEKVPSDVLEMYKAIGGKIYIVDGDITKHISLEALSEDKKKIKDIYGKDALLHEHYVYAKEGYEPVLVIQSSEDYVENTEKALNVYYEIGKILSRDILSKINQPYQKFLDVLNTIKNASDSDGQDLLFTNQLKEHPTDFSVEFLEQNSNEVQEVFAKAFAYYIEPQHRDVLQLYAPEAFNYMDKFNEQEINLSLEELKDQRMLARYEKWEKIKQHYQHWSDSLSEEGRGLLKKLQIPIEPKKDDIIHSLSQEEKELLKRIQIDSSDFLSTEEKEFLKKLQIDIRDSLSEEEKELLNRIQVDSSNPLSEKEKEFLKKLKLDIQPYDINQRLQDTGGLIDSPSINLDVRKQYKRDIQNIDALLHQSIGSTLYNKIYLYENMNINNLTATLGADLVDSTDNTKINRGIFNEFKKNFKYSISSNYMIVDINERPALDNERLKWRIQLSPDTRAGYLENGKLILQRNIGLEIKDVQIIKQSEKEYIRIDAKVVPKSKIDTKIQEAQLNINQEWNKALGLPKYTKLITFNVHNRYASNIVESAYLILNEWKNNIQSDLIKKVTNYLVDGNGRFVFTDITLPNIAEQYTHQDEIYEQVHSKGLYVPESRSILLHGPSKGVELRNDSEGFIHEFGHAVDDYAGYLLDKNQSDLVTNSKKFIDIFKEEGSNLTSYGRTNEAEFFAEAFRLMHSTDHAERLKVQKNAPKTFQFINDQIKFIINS
BoNT-F LC inh = BoNT/F light chain protease inhibitors, primary screen, biochemical, flow cytometry, MLPCN library. inhibition, % at 10 µM. Botulinum neurotoxin type F light chain protease (Clostridium botulinum). Multiplex microsphere protease cleavage assay. 360,000 tested, 0.22% active; in the data active = inhibition above about 35%, passing the limit was not always enough; inconclusive = no clear call, values can overlap the other calls; note: plate controls were buffer without enzyme for full effect and enzyme alone for no effect
BoNT-A LC inh2 = BoNT/A light chain protease inhibitors, primary screen, biochemical, flow cytometry, MLPCN library | multiplex microsphere protease substrate cleavage | inhibition, % at 10 µM | 360,000 tested, 0.17% active; note: plate controls were buffer without enzyme for full effect and enzyme alone for no effect
CCHF vOTU inh = CCHFV vOTU protease inhibitors, primary screen, biochemical, Pep-AMC substrate, fluorescence; Crimean-Congo hemorrhagic fever virus L polyprotein viral ovarian tumor (vOTU) protease …; inhibition, % at 11.5 µM; AID 651958, 2012; 370,000 tested, 0.55% active; in the data active = inhibition above about 30%; note: 0% = vehicle wells with enzyme and 100% = no enzyme wells
SARS 3CLpro inh = SARS-CoV 3CLpro protease inhibitors, primary screen, biochemical, quenched FRET; Replicase polyprotein 1ab (Severe acute respiratory syndrome coronavirus), P0C6X7; recombinant SARS-CoV 3CLpro, quenched FRET peptide cleavage; inhibition, % at 6 µM; 290,000 tested, 0.14% active; in the data active = inhibition above about 12%
Bead autofluor = flagged as autofluorescent in microsphere protease counterscreen | compound autofluorescence counterscreen, microsphere flow cytometry; active compounds read high | fluorescence intensity (no concentration beside the values) | 360,000 tested, 3.1% active; in the data active = fluorescence intensity above about 16000; inconclusive = no clear call, values can overlap the other calls
Starred values were filed as active, the others as inactive; u = inconclusive; x = not tested or not shown. Cut-off read from the data, not from the text of the source, unless noted: active = inhibition above about 30%; inconclusive = no clear call, values can overlap the other calls; inactive = below that.

SMILES	Anthrax LF inh2	BoNT-F LC inh	BoNT-A LC inh2	CCHF vOTU inh	SARS 3CLpro inh	Bead autofluor
CC1CCCCN1C(=O)c1ccc(S(=O)(=O)N2CCCCC2C)cc1 (stereo not given)	2	3	-1	5	-1	3000
O=C(CCc1nc(-c2ccccc2)no1)NCc1cccnc1	-3	-5	-3	-3	-1	23102*
COc1ccc(CNC[C@H]2O[C@@H](n3cnc4c(N)ncnc43)[C@H](O)[C@@H]2O)cc1OC	9	-1	0	x	x	3738
COc1ccc(Cc2nnc(SCC(=O)c3ccc4c(c3)OCO4)o2)cc1	-7	-2	-6	2	x	u
O=C(Nc1cccc(NC(=O)C2CCCO2)c1)C1CCCO1 (stereo not given)	-3	-2	-1	-7	-4	u
COc1ccc(C(CC(=O)O)NC(=O)c2cccs2)cc1 (stereo not given)	-7	-6	-2	-7	6	16500*
CCn1c(COc2ccc(C)cc2)nnc1SCC(=O)Nc1cc(OC)ccc1OC	-5	3	1	14	3	22615*
Cc1cc(NC(=O)C2CC(=O)OC2c2ccccc2)no1 (stereo not given)	0	-5	-1	-1	3	23968*
CC(C)(C)NC(=O)C1CC(=O)OC1(C)C (stereo not given)	0	-5	-4	-17	-1	21395*
COc1ccc(OC)c(S(=O)(=O)N2CCCCC2C(=O)N2CCN(CCO)CC2)c1 (stereo not given)	x	x	x	1	x	x
O=C(Nc1ccc(N2CCOCC2)cc1)c1ccc(S(=O)(=O)N2CCCCC2)cc1	-2	1	0	-8	-1	10575
C=CCn1c(SC)nc2sc3c(c2c1=O)CCc1ccccc1-3	0	1	0	4	3	2256
COc1cccc(C(=O)NCc2ccccc2OC)c1	0	1	-1	-14	4	8809
COCCCN1C(=O)[C@H](CC(=O)NCc2ccccc2)[C@]2(C(=O)OC)CCCCC=C12	x	x	x	6	x	x
O=C(Nc1ccccc1)c1ccc(N2CCN(c3ccccn3)CC2)c(S(=O)(=O)N2CCOCC2)c1	-2	-1	-1	-3	2	16676*
O=c1c(-c2ccco2)[n+]([O-])c2ccccc2n1OCc1ccccc1[N+](=O)[O-]	1	3	3	-7	4	2590
COc1ccc(Cn2c(C)cc3c(c2=O)C(c2cccs2)C(C#N)=C(N)O3)cc1OC (stereo not given)	-17	20	15	-7	5	16938*
CC1Cc2nc(SCC(=O)NCC3CCCO3)n(-c3ccccc3)c(=O)c2S1 (stereo not given)	15	-3	0	8	x	3697
CCNC(=O)NC(=O)C(C)OC(=O)[C@H](C)NS(=O)(=O)c1c(C)c(C)cc(C)c1C (stereo not given in full)	-2	4	0	5	2	4476
O=C(NCc1n[nH]c(=S)n1Cc1ccccc1)c1ccccc1	-4	2	0	-6	0	4204
Cc1ccc(-c2c(NC(=O)c3ccccc3)nc3ncccn23)cc1	x	x	x	-10	x	x
O=C(O)CC1S/C(=N/N=C/c2ccc(Br)cc2)N(c2ccccc2)C1=O (stereo not given)	3	-8	1	7	0	4337
O=C(c1c(F)cccc1F)N1CCCC(c2nc(-c3cccs3)no2)C1 (stereo not given)	-20	-23	-3	-17	-2	3680
Brc1ccccc1OCCCN1CCOCC1	-7	0	1	-1	2	23079*
CCOC(=O)c1ccc(-c2cccc(C(F)(F)F)c2)nc1C	-2	-3	1	-7	-2	22705*
SMILES	Anthrax LF inh2	BoNT-F LC inh	BoNT-A LC inh2	CCHF vOTU inh	SARS 3CLpro inh	Bead autofluor
NC(=O)CN1CCN(c2nc(-c3ccc(F)cc3)cs2)CC1	-1	-2	0	5	-1	4771
Cc1ccc2[nH]c(=O)c(CN(CC3CCCO3)S(=O)(=O)c3cccc4nsnc34)cc2c1 (stereo not given)	-1	7	1	7	-1	9718
COCc1nnc(NC(=O)CCSc2ccccc2)s1	-3	0	u	-3	-4	20338*
O=C(Cn1nnc(-c2ccccc2F)n1)Nc1ccc(F)cc1F	x	x	x	-3	x	x
CC(C)(C)NC(=S)Nc1ccc(Br)cc1	-1	2	-1	-4	4	22615*
COc1cc(/C=C2\SC(=S)N(Nc3ccccc3)C2=O)ccc1O	15	1	22	5	6	2831
O=c1[nH]c(C2CCCN(S(=O)(=O)c3ccc(F)cc3)C2)nc2c1nnn2Cc1ccccc1 (stereo not given)	0	4	2	-5	-4	21368*
COc1ccc2nc(NC(=O)c3cc(C)oc3C)sc2c1	-9	-7	-1	-7	7	u
Cc1ccc2oc(-c3ccc(NC(=O)c4ccc5c(c4)OCO5)cc3)nc2c1	-6	10	0	-11	5	9825
CCOC(=O)C1=C(C)NC(C)=C(C(=O)OC)C1c1ccco1 (stereo not given)	-1	12	0	4	-1	6678
COc1ccc(OC)c(-n2c(-c3ccccc3)n[nH]c2=S)c1	-4	0	u	2	-1	22480*
COC(=O)c1c(NC(=O)C2CC=CCC2C(=O)O)sc(C)c1C (stereo not given)	3	1	u	12	0	22701*
CCCn1nc(NC(=O)C2CCCO2)c2cc3ccc(C)cc3nc21 (stereo not given)	-34	u	3	-10	4	4534
Cc1cc(NC(=O)CSc2nc3ccccc3n2CC(=O)N2CC(C)CC(C)C2)no1 (stereo not given)	-2	-1	u	-5	0	23778*
O=C(CSc1nc(-c2ccccc2)c(-c2ccccc2)o1)Nc1nnc(-c2ccccc2)s1	-2	-2	1	0	-3	22803*
COc1cc(S(=O)(=O)N2CCN(C(=O)c3ccco3)CC2)ccc1Cl	-5	-32	-2	4	2	3918
Cc1nc(SC(C)C(=O)NCC2CCCO2)c2cc(-c3ccccc3)sc2n1 (stereo not given)	-1	12	8	4	x	5245
CCOC(=O)N1CCN(C(=O)c2ccc(OC)c(S(=O)(=O)N3CCOCC3)c2)CC1	-1	-7	-1	-3	-1	3321
Cc1ccccc1CN1CCN(Cc2ccccc2C(F)(F)F)CC1	-6	2	u	11	6	20858*
COc1ccc(/C=N/N(C)c2cc(=O)n(C)c(=O)[nH]2)cc1OC	-3	-5	1	27	-9	2540
CCOC(=O)CC(=O)CSc1ccc2nnc(-c3ccc(C)cc3)n2n1	-7	4	2	-6	1	22080*
CCSc1ccc([C@@H]2[C@H]3C(=O)N(CC)C(=O)[C@H]3[C@]3(C(=O)OC)CCCCN23)cc1	4	30	-4	10	x	21568*
O=C(C1CCN(S(=O)(=O)c2cccs2)CC1)N1CCCCC1	x	x	x	16	-3	x
COc1ccc(N2C(=O)C(CC(=O)O)S/C2=N\N=C\c2cccs2)cc1 (stereo not given)	3	43*	3	-4	5	3074
Cc1ccc2nc(/C(C#N)=C\c3ccc(N4CCOCC4)o3)[nH]c2c1	-2	110*	-4	1	0	13254
OC(COc1cccc2ccccc12)CN1CCN(c2ccc(Cl)cc2)CC1 (stereo not given)	-3	35*	0	-10	8	3947
C=CCn1c(SCc2ccc(C#N)cc2)nnc1-c1ccco1	x	x	x	-2	x	x
COc1ccccc1CNC(=O)CCN1C(=O)COc2ccc(C)cc21	0	5	u	-2	1	21217*
O=C(NNC(=O)c1ccccn1)c1ccc(OC(F)F)cc1	5	0	2	9	x	6180
c1ccc(OCCCCN2CCOCC2)cc1	-2	1	-1	-12	1	16576*
